G9a block – qHTS Assay for Inhibitors of Histone Lysine Methyltransferase G9a. Potency, µM (series often up to 102 µM), usual class: inhibitors. AID 504332, 2011. G9a H3K9 monomethylation, AlphaScreen, 2 h. 350,000 tested, 8.8% active. Histone-lysine N-methyltransferase EHMT2 (Homo sapiens), Q96KQ7; further: nearly all actives have a fitted effect of over 75% in size
Target sequence (Q96KQ7 913-1193 limits assumed): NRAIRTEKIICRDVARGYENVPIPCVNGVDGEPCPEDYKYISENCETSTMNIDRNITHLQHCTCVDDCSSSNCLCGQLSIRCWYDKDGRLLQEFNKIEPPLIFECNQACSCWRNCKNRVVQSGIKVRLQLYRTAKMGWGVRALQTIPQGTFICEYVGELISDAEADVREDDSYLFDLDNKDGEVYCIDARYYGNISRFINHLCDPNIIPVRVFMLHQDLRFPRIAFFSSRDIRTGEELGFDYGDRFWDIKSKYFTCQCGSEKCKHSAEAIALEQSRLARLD
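Readings reflect AlphaScreen signal from monomethyl-H3K9 antibody detection. HMT at 20 nM; substrate b-H3K9 500 nM; cofactor SAM 20 uM; 2 h RT reaction; compounds tested as titrations in qHTS with 15 min preincubation.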
TDP1 block – qHTS Assay for Inhibitors of Tyrosyl-DNA Phosphodiesterase (TDP1) | Tyrosyl-DNA phosphodiesterase 1 (Homo sapiens), Q9NUW8 | recombinant TDP1, AlphaScreen DNA substrate cleavage | Potency, µM (doses to about 130 µM), usual class: inhibitors | 350,000 tested, 0.28% active | AID 485290, 2010; further: nearly all actives have a fitted effect of over 40% in size
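Signal: AlphaScreen proximity between streptavidin donor and anti-FITC acceptor beads on intact substrate. Reaction: Tdp1 1 nM, substrate 15 nM final, 5 min RT after 15 min compound preincubation.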
BAZ2B block – qHTS Assay for Inhibitors of BAZ2B | Potency, µM (titrated, usually from 114 µM), actives largely listed as inhibitors | AID 504333, 2011 | AlphaScreen BAZ2B-H3K14Ac peptide displacement | 360,000 tested, 4.4% active; further: nearly all actives have a fitted effect of over 60% in size
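BAZ2B (50 nM) with biotin-H3(5-23)K14Ac peptide (50 nM) in PBS pH 7.4, 0.01% Tween-20, preformed 30 min, then compound 30 min at room temperature; top concentration 110uM. AlphaScreen streptavidin donor/nickel chelate acceptor beads (10 ug/mL final), 20 min dark, signal read.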
JMJD2A Tudor inh – qHTS Assay for Inhibitors of JMJD2A-Tudor Domain; 390,000 tested, 4.4% active; AlphaScreen JMJD2A-Tudor / H3K4me3 peptide binding; Potency, µM (doses to about 114 µM), hits mostly inhibitors; AID 504339, 2011; Lysine-specific demethylase 4A (Homo sapiens), O75164; further: nearly all actives have a fitted effect of over 50% in size
Sfp inh – qHTS Assay for Inhibitors of Bacillus subtilis Sfp phosphopantetheinyl transferase (PPTase) | 4'-phosphopantetheinyl transferase ffp (Bacillus subtilis), Q9F4F7 | Biochemical Sfp PPTase activity, qHTS | Potency, µM, usual class: inhibitors | 310,000 tested, 3.5% active | AID 1490, 2009;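 further: the enzyme is Sfp with the accession as filed and its product quenches rhodamine fluorescence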
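Reaction rates are the 30-min fluorescence difference (ex 525, em 598 nm) in wells containing 15 nM Sfp, 5 uM rhodamine-CoA and 12.5 uM BHQ-2-YbbR at pH 7.6 with 10 mM MgCl2.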
HP1b chromo inh – HTS for Inhibitors of HP1-beta Chromodomain Interactions with Methylated Histone Tails; AlphaScreen HP1-beta / biotin-H3K9me3 peptide binding; Potency, µM (top dose mostly 114 µM), actives largely listed as inhibitors; 390,000 tested, 0.56% active; AID 540317, 2011; further: nearly all actives have a fitted effect of over 70% in size
Target sequence (P83916 whole entry, looked up): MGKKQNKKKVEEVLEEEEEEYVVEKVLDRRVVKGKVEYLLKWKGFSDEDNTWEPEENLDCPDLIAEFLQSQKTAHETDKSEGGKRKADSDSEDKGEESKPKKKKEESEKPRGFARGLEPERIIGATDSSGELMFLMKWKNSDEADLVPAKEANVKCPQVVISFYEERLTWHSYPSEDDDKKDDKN
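HP1-beta protein (50 nM final) preincubated 30 min at room temperature with biotinylated H3(1-18)K9me3 peptide (50 nM) in PBS pH 7.4, 0.01% Tween-20, then compound added for 30 min. AlphaScreen streptavidin donor/nickel chelate acceptor beads (10 ug/mL final), 30 min dark, luminescence read.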
Each line names hits and unclear results; the compound was inactive in the other large screens. Sampled rows, rich in hits. Any-hit rate of the full collection: about 12%. The call rests on the fitted dose curve; in most records, active means well fitted curve in the direction sought with a large enough effect; inconclusive means small, poorly fitted or top-dose-only effect, or another doubt; inactive means no such curve, though single readings can be large; an effect the other way counts as inactive or inconclusive.

CC(=O)[C@@]1(O)CC[C@H]2C3CCC4=CC(=O)CC[C@]4(C)C3CC[C@@]21C (stereo partly specified)	none (no result: BAZ2B block, JMJD2A Tudor inh, Sfp inh, HP1b chromo inh)
C(=NC1CCCCC1)=NC1CCCCC1	none (no result: G9a block, BAZ2B block, JMJD2A Tudor inh, Sfp inh, HP1b chromo inh)
Cc1ccc2c(c1)C1CN(C)CCC1N2C(=O)c1cccs1 (stereo unspecified)	none
c1ccc(CNCCc2c[nH]c3ccccc23)cc1	BAZ2B block inconclusive (no result: TDP1 block)
CSc1ccc(CN2CCN(C(=O)COc3ccc(C)cc3)CC2)cc1	G9a block 10µM, BAZ2B block 56.2µM, JMJD2A Tudor inh 8.91µM, HP1b chromo inh inconclusive
CCC(=NCCCN1CCOCC1)c1c(O)n(Cc2ccccc2)c(=O)[nH]c1=O	G9a block 13µM
O=c1[nH]c(=O)n(Cc2ccccc2)c(O)c1C=Nc1ccc(CN2CCOCC2)cc1	G9a block inconclusive, Sfp inh 56µM
O=C1NC(=O)N(CCC2=CCCCC2)C(=O)/C1=C/c1ccc(O)cc1	G9a block inconclusive, Sfp inh 45µM
O=[N+]([O-])/C=C/c1ccccc1	none (no result: G9a block, BAZ2B block, JMJD2A Tudor inh, Sfp inh, HP1b chromo inh)
O=c1[nH]c2ccccc2o1	JMJD2A Tudor inh 32µM
CC(=O)N1N=C(c2cccnc2)CC1c1ccccc1O (stereo unspecified)	none (no result: TDP1 block)
CCCCCCN1CCN(c2ccc(Cl)cc2)CC1	G9a block inconclusive, BAZ2B block 45µM, JMJD2A Tudor inh inconclusive, HP1b chromo inh inconclusive
COc1cc(CNCCc2c[nH]c3ccccc23)cc(OC)c1	G9a block 32µM, BAZ2B block 50µM, JMJD2A Tudor inh 3.5µM, HP1b chromo inh inconclusive (no result: TDP1 block)
CCC(=O)Nc1nc2ccccc2n1CCN(C)C	G9a block 31.6µM, BAZ2B block inconclusive, JMJD2A Tudor inh 39.8µM
Cc1ccc2c(c1)C1CN(C)CCC1N2C(=O)Cc1cccs1 (stereo unspecified)	G9a block 79µM
C=CCC1C(=O)NC(=S)NC1=O	G9a block 8.9µM, JMJD2A Tudor inh 89µM, Sfp inh 50µM
COc1ccc(/C=C2\C(=O)NC(=O)N(CCC3=CCCCC3)C2=O)c(OC)c1	G9a block 11µM, Sfp inh 56µM
c1ccc2c(CCNCc3ccc4c(c3)OCO4)c[nH]c2c1	G9a block inconclusive, BAZ2B block inconclusive, JMJD2A Tudor inh inconclusive, Sfp inh 35µM
O=C1NC(=O)N(CC2CCCO2)C(=O)/C1=C/c1cccs1 (stereo unspecified)	TDP1 block inconclusive, Sfp inh 79µM
N#CC(C#N)=Cc1ccc(O)c(O)c1	G9a block 8.4µM, BAZ2B block 79µM, JMJD2A Tudor inh inconclusive, Sfp inh 40µM
CCOC(=O)c1c(P(=O)(N2CCOCC2)N2CCOCC2)noc1N	none
COc1cc(CN2CCc3nc(N4CCN(c5ncccn5)CC4)ncc3C2)cc(OC)c1OC	G9a block inconclusive, BAZ2B block 45µM, JMJD2A Tudor inh 50µM (no result: Sfp inh)
CC1CC(O)[C@]2(O)[C@]13CC(=O)OC[C@@]2(C)[C@@](C)(O)C(=O)C3 (stereo partly specified)	none (no result: G9a block, BAZ2B block, JMJD2A Tudor inh, HP1b chromo inh)
CCc1ccc(CNCCc2c[nH]c3ccccc23)cc1	G9a block inconclusive, JMJD2A Tudor inh 35µM, HP1b chromo inh inconclusive (no result: TDP1 block)
CCCCn1c(O)c(C(C)=NCCN2CCOCC2)c(=O)[nH]c1=O	G9a block 22µM
CN(C)c1ccc(CN2CCc3nc(N4CCN(c5ccccn5)CC4)ncc3C2)cc1	G9a block inconclusive, BAZ2B block 25µM, JMJD2A Tudor inh 35µM, HP1b chromo inh 28µM (no result: Sfp inh)
OC(CCNCCc1c[nH]c2ccccc12)C(F)(F)Cl (stereo unspecified)	none
O=C1NC(=O)N(c2ccc3c(c2)OCO3)C(=O)/C1=C\c1ccc(N2CCCCC2)o1	none
CCC(=O)Nc1cccc(-c2nnc(SCC(=O)NCc3ccco3)n2C)c1	G9a block 50.1µM
Cc1ccc(OCC(=O)N2CCN(CCc3ccncc3)CC2)cc1	none (no result: Sfp inh)
C=CC(=O)OCC	none (no result: G9a block, BAZ2B block, JMJD2A Tudor inh, Sfp inh, HP1b chromo inh)
CCN1CCN(Cc2cc3c(cc2[N+](=O)[O-])OCO3)CC1	none (no result: G9a block, TDP1 block)
COc1cc(CN2CCc3nc(N4CCN(c5ccccc5F)CC4)ncc3C2)ccc1OC(C)C	BAZ2B block inconclusive (no result: Sfp inh)
CCCCn1c(O)c(C(CC)=NCCN2CCOCC2)c(=O)[nH]c1=O	G9a block inconclusive, BAZ2B block inconclusive
COc1ccc(C(=O)Nc2nnc(S(=O)(=O)N(CC(C)C)c3ccc(C)cc3)s2)cc1OC	none (no result: Sfp inh)
CCCC[N+]12C3CC(C(CC)[C@H]1O)[C@@H]1C(O)C4(C[C@@H]12)c1ccccc1N(C)C34 (stereo partly specified)	none (no result: G9a block, BAZ2B block, JMJD2A Tudor inh, HP1b chromo inh)
CC1(C)C(C(=O)NCc2ccco2)C1(C)C	none
Cc1ccccc1-n1c(O)c(C=NCCN2CCOCC2)c(=O)[nH]c1=O	none
CC(C)(C)c1cc(C=C(C#N)C#N)cc(C(C)(C)C)c1O	G9a block 13µM, BAZ2B block inconclusive, Sfp inh 56µM
O=C1NC(=O)N(CCC2=CCCCC2)C(=O)/C1=C/c1cccs1	G9a block 14µM, BAZ2B block inconclusive, JMJD2A Tudor inh inconclusive (no result: TDP1 block)
O=C1NC(=O)C(=Cc2ccc(SC3CCCCC3)o2)C(=O)N1	G9a block 11.2µM, TDP1 block inconclusive, BAZ2B block 44.7µM, JMJD2A Tudor inh inconclusive, Sfp inh 28.2µM, HP1b chromo inh 50.1µM
N#CCc1ccccc1	none (no result: G9a block, BAZ2B block, JMJD2A Tudor inh, Sfp inh, HP1b chromo inh)
Cc1noc(C(=O)Nc2sc3c(c2C#N)CCC3)c1Cl	G9a block 44.7µM
CCCCn1c(O)c(C=NCCCN(CC)CC)c(=O)[nH]c1=O	none (no result: BAZ2B block)
C=C(C)C1CCC(C)=CC1c1c(O)cc(O)cc1CCCCC (stereo unspecified)	G9a block inconclusive (no result: BAZ2B block, JMJD2A Tudor inh, HP1b chromo inh)
Fc1cccc(CNCCc2c[nH]c3ccccc23)c1	BAZ2B block inconclusive (no result: G9a block)
C[C@]12CC[C@H]3[C@@H](CCC4=CC(=O)CC[C@@]43C)[C@@H]1CC[C@@H]2C(=O)CO	G9a block inconclusive, Sfp inh 79.4µM
